Records with an inconclusive call do not appear. Activity calls are given as the source filed them. Calls follow the shape of the dose curve; as a rule, active = well fitted inhibition curve with a large enough effect; inconclusive = small, poorly fitted or top-dose-only effect; inactive = no such curve, though single readings can be large or run the other way.
Target: Cruzipain (Trypanosoma cruzi) (UniProt P25779)
Assay: Confirmation qHTS Assay for Inhibitors of Cruzain; also: nearly all actives have a fitted effect of over 40% in size;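 as to activity change, negative = inhibition: plate controls were uninhibited enzyme control for no effect and buffer wells lacking enzyme for full effect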
Details: purified cruzain, Z-FR-AMC fluorescence, 0.01% Triton
In short: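 Purified cruzain, 1.5 nM, pre-incubated 15 min at room temperature with compound in 100 mM sodium acetate pH 5.5, 5 mM DTT, 0.01% Triton X-100. Then 2 uM Z-FR-AMC added; AMC fluorescence (ex 360/em 450 nm) increase over 60 s gave reaction progress.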
Potency is read from the fitted curve at half-maximal effect.

Cruzipain (Trypanosoma cruzi), sequence (P25779 123-467 limits assumed): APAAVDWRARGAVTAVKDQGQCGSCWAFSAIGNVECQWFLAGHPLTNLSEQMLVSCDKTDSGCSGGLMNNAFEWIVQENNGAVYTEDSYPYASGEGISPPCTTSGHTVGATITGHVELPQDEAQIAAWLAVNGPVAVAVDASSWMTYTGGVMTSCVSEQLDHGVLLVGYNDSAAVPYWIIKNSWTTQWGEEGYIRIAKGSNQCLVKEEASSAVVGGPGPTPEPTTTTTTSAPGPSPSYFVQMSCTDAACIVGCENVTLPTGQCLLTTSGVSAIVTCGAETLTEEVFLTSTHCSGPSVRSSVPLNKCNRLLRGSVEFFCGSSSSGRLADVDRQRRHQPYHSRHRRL

SMILES	Potency	activity change, negative = inhibition
COc1ccc(OC)c(NC(=O)C(OC(=O)CNC(=O)c2ccccc2)c2ccccc2)c1 (stereo not given)	11.2 µM (active)	–
CCC(C)NC(=O)c1ccc2nc(-c3cccs3)c(-c3cccs3)nc2c1 (stereo not given)	–	-5.12% (inactive)
CCC(C(=O)NC1CCCCC1)n1c(SCc2ccccc2F)nc2ccncc21 (stereo not given)	4.47 µM (active)	–
N#Cc1nc(Nc2ccc(Br)cc2)nc(NC2CCCC2)n1	0.501 µM (active)	–
CC(C)(C)OC(=O)Cc1nnc(-c2nc3ccccc3[nH]2)s1	–	-9.29% (inactive)
O=C(CNC(=O)C1CCCCC1)OCC(=O)c1cccc(Cl)c1	2.82 µM (active)	–
CCOC(=O)CNC(=O)C1CCCCC1	–	-11.9% (inactive)
O=c1cc(-c2ccccc2Cl)oc2c(NS(=O)(=O)c3cc(Cl)cc(Cl)c3O)ccc(O)c12	7.08 µM (active)	–
CCOc1ccc(-c2csc(NC(=O)c3ccc(S(=O)(=O)N4CCc5ccccc5C4)cc3)n2)cc1	–	-11% (inactive)
Cn1nc(-c2cccnc2)nc2c(=O)n(C)c(=O)nc1-2	1.12 µM (active)	–
N#Cc1nc(Nc2ccc(-c3ccccc3)cc2)nc(NC2CCCC2)n1	3.98 µM (active)	–
O=C1/C(=C/c2ccco2)CCc2ccccc21	2.51 µM (active)	–
N#Cc1nc(N2CCCCC2)nc(N(c2ccccc2)c2ccccc2)n1	2.24 µM (active)	–
CC(C)(C)OC(=O)Cc1nnc(C(C(=O)OCc2ccccc2)c2ccccc2)s1 (stereo not given)	–	-12.2% (inactive)
COc1cc2cc(CN(Cc3nnnn3Cc3ccco3)C3CCCCC3)c(=O)[nH]c2cc1OC	14.1 µM (active)	–
